The source made the active and inactive calls. How the source made its calls: active means hit-call score of the fitted dose curve at least 0.9, where 1 is the maximum; inactive means score below 0.9.

In general, AC50 refers to the concentration giving half of the maximal activity seen.

Read-out in the assay: Cytochrome P450 4A22 (Homo sapiens) (UniProt Q5TCH4)
The experiment in a line: LTEA_HepaRG_CYP4A22: Life Technologies and Expression Analysis (LTEA) Assay for Cytochrome P450 4A22 (CYP4A22) using HepaRG (AID 2283495). The settings on record: mRNA level, 48 h; actives raise or lower the signal. The protocol: LTEA_HepaRG is a cell based, multiplexed-readout assay that uses HepaRG, a human liver cell line, with measurements taken at 48 hours after chemical dosing on a 96-well plate.LTEA_HepaRG_CYP4A22 is one of 102 assay component(s) measured in the LTEA HepaRG cell culture assay. It is a marker of NR mediated metabolism.Data from the assay component LTEA_HepaRG_CYP4A22 was analyzed into 1 endpoint. This assay endpoint, LTEA_HepaRG_CYP4A22, was analyzed with bidirectional fitting relative to DMSO as the negative control and baseline of activity. Using a type of inducible reporter, measures of mRNA induction for gain or loss-of-signal activity can be used to understand regulation of transcription factor activity. To generalize the intended target to other relatable targets, this assay endpoint is annotated to the cyp intended target family, where the subfamily is xenobiotic metabolism.
A total of 1060 chemcials from the ToxCast library were tested in eight-point concentration-response experiments. Cell culture and cytotoxicity assays were conducted at Thermo Fisher Scientific's Custom Services facility (Madison, WI). A single lot of human HepaRG cells (Thermo Fisher Scientific, Frederick, MD) was used for the cell culture experiments. 96-well format collagen type I coated plates of human HepaRG cells were prepared using established methods. Briefly, cryopreserved HepaRG cells were thawed, plated at a density of approximately 100,000 cells/well in HepaRG Thaw, Plate, and General Purpose media (HPRG770, Thermo Fisher Scientific), and incubated for 48 hours. 0.5% DMSO was selected as vehicle control to balance the requisite need of DMSO in HepaRG cultures to maintain differentiation (for example, baseline metabolism, proportions of hepatocytes vs. cholangiocytes), while enabling further hepatic receptor pathway activation (for example, PXR and CAR) in response to chemical exposure. 48 hours after plating, the culture medium was replaced with HepaRG Serum-Free Incudtion Media. Cells were exposed to each test chemical in duplicate and maintained in CO2 incubators for another 48 hours. Chemical plates were thawed to room temperature and 200x concentrations of treatment groups were prepared. 8-point conentration-reponse curves were made with the highest exposure at 100 uM, followed by half-log dilutions, all in 0.5% DMSO. Each test plate contained variouse controls, induction positive controls (1mM phenobarbital), cytotoxicity positive controls ([…] aflatoxin B1), vehicle controls (0.5% DMSO), and total lysis controls (0.5% DMSO). Cell morphology images were taken using an Essen IncuCyte FLR automated microscope, with six 96-well plates imaged in about 24 minutes. Images were captured and exported and JPEG files. Spent culture media was transfered to black-well plates for the LDH assay, and remaining media was sorted at -80 C for later use. Cells were treated with RLT buffer and frozen until shipped for gene expression analysis. Total RNA was isolated from the cell suspension in 75 uL of Buffer RLT (Qiagen, Germantown, MD 20874) by Quintiles/Expression Analysis (Durham, NC) using a custom isolation procedure. Total RNA from each plate well was transferred to a preamplification plate. Fluidigm's 96.96 Dynamic ArrayTM (Fluidigm, Amsterdam, the Netherlands) technology was used for gene expression analyses by quantitative reverse transcription polymerase chain reaction (qRT-PCR, performed by Quintiles/Expression Analysis, Durham, NC)89. Standard TaqManTM Assays (Applied Biosystems/ThermoFisher Scientific, Foster City, CA) were used to assess the expression of 93 genes selected based on their selectivity and sensitivity to important hepatic receptors known to be modulated by environmental chemicals; importance in human hepatocyte functionality; and hepatotoxicity. […]
On to `CCCN(C1CCN(C(=O)C2CCNCC2)CC1)[C@@H]1CCc2ccc(OC)cc2C1`, for which the AC50 is 88.2 µM (active).

Take `COCCOCCOCCOC`: the compound was called inactive.

For `CN(C)c1ccc(N=NS(=O)(=O)O)cc1`, the half-maximal activity concentration (AC50) is 9.92 µM (active).

On to `CC(C)CCCCCCOC(=O)c1ccc(C(=O)OCCCCCCC(C)C)c(C(=O)OCCCCCCC(C)C)c1`, for which the result was inactive.

Take `CC(C)=CCCC(C)=CC=O`: the outcome was inactive.

As for `CCOc1cccc(-n2cc(C(=O)N3CCN(c4cc(C(=O)O)c5ccccc5c4)CC3)nc2-c2ccc(C)cc2)c1`, the AC50 is 29.8 µM (active).

`COC(=O)c1c(Cl)c(Cl)c(C(=O)OC)c(Cl)c1Cl`: the compound was called inactive.

On to `COc1ccc(/C=C/S(=O)(=O)NC(=O)c2ccc(C)cc2Cl)cc1`, for which the compound was classed as inactive.

For the compound `Nc1nc2ncc(CNc3ccc(C(=O)N[C@@H](CCC(=O)O)C(=O)O)cc3)nc2c(=O)[nH]1`, the compound was classed as inactive.

With `COc1ccc(-n2nc(C(F)F)cc2-c2ccc(S(C)=O)cc2)cc1` (stereo not given), the AC50 is 15.6 µM (active).

Regarding `CCn1nc(Cc2ccccc2)cc1C1CCN(C[C@H]2C[C@H](N(C)[C@@H](C(=O)O)C(C)C)C[C@@H]2c2cccc(F)c2)CC1`, the AC50 is 43.5 µM (active).

With `CC(C)=CCCC(C)CCO` (stereo not given), the compound was called inactive.

Regarding `CC(C)c1cccc(C(C)C)c1N1C(=O)c2ccc(O)cc2C1=O`, the AC50 was 72 µM (active).

As to `Cn1c(=O)cc(Oc2ccc(F)cc2F)c2cnc(NCC(C)(C)O)nc21`, the outcome was inactive.

For `CC(C)CCCCCCCOC(=O)CCCCC(=O)OCCCCCCCC(C)C`, the call was inactive.

Take `CC[C@H](C)C(=O)O[C@H]1C[C@@H](C)C=C2C=C[C@H](C)[C@H](CC[C@@H]3C[C@@H](O)CC(=O)O3)[C@H]21`: the call was inactive.

For `Cc1ccc(N)cc1O`, the compound was called inactive.

Consider `CC(=O)OCCC(C)C`, for which the result was inactive.

With `CC(O)CN(CCN(CC(C)O)CC(C)O)CC(C)O` (stereo not given), the call was inactive.

For `CCCCCCCCCCCCc1ccccc1`, the compound was classed as inactive.

Consider `COC(=O)CC(=O)OC`, for which the compound was called inactive.

As for `C[C@](N)(Cc1ccc(O)c(O)c1)C(=O)O`, the compound was called inactive.

As to `CNCc1ccc(NC(=O)c2c[nH]c3c2C(=O)CCC3)cc1`, the outcome was inactive.

For `O=C(O)c1cccc(N(Cc2cccnc2)c2ccc(OC(F)F)c(OC(F)F)c2)c1`, the compound was classed as inactive.

Regarding `COCCOc1cc2cc(C(=O)NC3CCN(C(C)C)CC3)n(CC(=O)Nc3ccc(Cl)cn3)c2cn1`, the AC50 was 76.7 µM (active).

On to `Nc1ccc(Nc2ccccc2)cc1`, for which the outcome was inactive.

Turning to `CC(=O)c1ccc2c(c1)[C@H](NC(=O)c1ccc(F)cc1)[C@@H](O)C(C)(C)O2`, the compound was called inactive.

In the case of `CCCC(=O)OCC`, the compound was called inactive.

As to `CCOCCOCCOCCO`, the result was inactive.

Regarding `Clc1nc(Cl)c(Cl)c(Cl)c1Cl`, the call was inactive.

As for `Cc1ccc(C)c(O)c1`, the compound was classed as inactive.

For `Cn1cnc([N+](=O)[O-])c1Sc1ncnc2nc[nH]c12`, the AC50 is 0.238 µM (active).

`CC[C@H]1CC[C@H](NCc2cc3c(cc2OC)[C@H]2C[C@H]2C(=O)N3C)[C@H](c2ccccc2)N1`: the concentration at half-maximal activity (AC50) was 76.8 µM (active).

Regarding `Cc1[nH]cnc1C[C@H]1CCc2c(C)c3ccccc3n2C1=O`, the AC50 is 18.9 µM (active).

For the compound `O=C(O)CCN(C1(C(=O)NO)CCCC1)S(=O)(=O)c1ccc(Oc2ccc(F)cc2)cc1`, the compound was classed as inactive.

As for `O=P(OC(CCl)CCl)(OC(CCl)CCl)OC(CCl)CCl`, the half-maximal activity concentration (AC50) is 79 µM (active).

Consider `CCCCCCc1ccc(O)cc1O`, for which the outcome was inactive.

On to `Cc1c(-c2cccnc2)c2ccccc2n1CCCCC(=O)O`, for which the outcome was inactive.

Take `CC[C@H]1OC(=O)[C@H](C)[C@@H](O[C@H]2C[C@@](C)(OC)[C@@H](O)[C@H](C)O2)[C@H](C)[C@@H](O[C@@H]2O[C@H](C)C[C@H](N(C)C)[C@H]2O)[C@](C)(O)C[C@@H](C)C(=O)[C@H](C)[C@@H](O)[C@]1(C)O`: the call was inactive.

Regarding `O=C1CCC(N2C(=O)c3ccccc3C2=O)C(=O)N1` (stereo not given), the result was inactive.

Values taken from PubChem BioAssay (EPA / NIEHS).
